About 13,000 (3.2%) of roughly 400,000 compounds were called active. Not shown: some 18% with an inconclusive outcome. The sample holds actives, similar compounds and a random draw of the others, so the mix is not that of the screen. Unmarked numbers belong to inactive results. Calls follow the shape of the dose curve; as a rule, active = well fitted cell-killing curve with a large enough effect; inconclusive = small, poorly fitted or top-dose-only effect, or effect the other way; inactive = flat fitted curve, though single readings scatter.
Assay: qHTS assay for MDR1-selective chemotherapeutics: Primary screen using the drug-selected MDR subline cells KB-V1; also: nearly all actives have a fitted effect of over 60% in size
Conditions: KB-V1 MDR cells viability, CellTiter-Glo, 72 h; series mostly up to 46.1 µM; activity change, negative = cytotoxicity: at the top concentration
Summary of the method: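 Readout: CellTiter-Glo luminescence, 10 min after addition. Cells: KB-V1 MDR subline, 72 h at 37 degrees C with compound. Analysis: corrected, normalized data fitted to concentration-effect curves.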
% is scaled to controls: 0 for no effect and ±100 for the full control effect; potency is read from the fitted curve at half-maximal effect.

| SMILES | activity change, negative = cytotoxicity | Potency |
| --- | --- | --- |
| Cc1nnc(NC(=O)C(c2ccccc2)c2ccccc2)s1 | -26.8% |  |
| Cn1c(=O)[nH]c(=O)c2c1nc(CN(Cc1ccccc1)Cc1ccccc1)n2CCN1CCOCC1 |  | 6.51 µM (active) |
| COc1cccc(C(=O)Nc2nnc(S(=O)(=O)N(C)c3ccccc3)s2)c1 | 17.8% |  |
| COc1ccc(CCNC(=S)N2CCN(S(=O)(=O)c3ccc(Cl)cc3)CC2)cc1 | 4.6% |  |
| Cc1ccccc1NC(=O)C1CCN(C(=O)NC2CCCCC2)CC1 | -21.8% |  |
| CCOc1ccc(S(=O)(=O)NCCC(=O)NNC(=O)c2ccc(F)cc2)cc1 | 19.8% |  |
| CC(=O)NC1=NN(C(C)=O)C(C)(c2ccc(Cl)s2)S1 (stereo not given) |  | 5.8 µM (active) |
| Cc1nn(Cc2ccc(C(=O)N3N=C(C(F)F)CC3(O)C(F)F)cc2)c(C)c1[N+](=O)[O-] (stereo not given) |  | 8.2 µM (active) |
| Oc1c(Cl)cc(Cl)c(Cl)c1Cc1c(O)c(Cl)cc(Cl)c1Cl |  | 5.17 µM (active) |
| Cc1cc2nc(C)n(CCCNC(=O)Nc3ccccc3)c2cc1C |  | 23.1 µM (active) |
| O=C(CN1CCSc2ccccc21)N1CCN(c2ccccc2)CC1 | 0% |  |
| COc1ccc(C(=O)Nc2nc(-c3ccc(S(=O)(=O)N4CCOCC4)cc3)cs2)cc1 |  | 16.4 µM (active) |
| CN(C)c1nc(N)nc(CSc2ccccn2)n1 | -15% |  |
| COc1ccc(C2C(=O)N(C3CCCCC3)CC(=O)N2Cc2ccccc2Cl)cc1OC (stereo not given) | -16% |  |
| CCN(CCO)C(=S)Nc1cc(C(=O)OC)ccc1C(=O)OC | -19.1% |  |
| CCOC(=O)CSC1=Nc2ccccc2C2=NC(CCC(=O)NCc3ccc(F)cc3)C(=O)N12 (stereo not given) | 8.51% |  |
| COc1ccc(C(C)(O)c2nc(-c3ccc(C)c(C)c3)cs2)cc1 (stereo not given) | 8.75% |  |
| CC1=C(C(=O)N2CCOCC2)CC(CC(=O)NCC2CCCCC2)C(=O)N1Cc1ccc(F)cc1 (stereo not given) | 7.51% |  |
| COC(=O)c1c(NC(=O)CSc2nncs2)sc2c1CCCCC2 |  | 23.1 µM (active) |
| CCOc1ccc(C(=O)NCC(=O)N2CCN(c3ccc(C(F)(F)F)cn3)CC2)cc1 | 5.85% |  |
| COc1ccc(-c2ccc(Nc3ccc(S(=O)(=O)N4CCCC4)cc3)nn2)cc1OC |  | 13 µM (active) |
| OC(CNCC1CCCO1)Cn1c2ccc(Br)cc2c2cc(Br)ccc21 (stereo not given) |  | 23.1 µM (active) |
| CCc1nc2ccc(C(=O)N(C)CCN(C)C)cn2c1N(CC)CCOC | -5.15% |  |
| Cc1ccc(Cc2cnc(NC(=O)/C(C#N)=C/c3ccc(-c4cccc([N+](=O)[O-])c4)o3)s2)cc1 |  | 18.4 µM (active) |

| SMILES | activity change, negative = cytotoxicity | Potency |
| --- | --- | --- |
| NC(=O)CSc1nnc(-c2cccc(S(=O)(=O)N3CCOCC3)c2)o1 | -1.06% |  |
| CC(=O)Nc1ccc(C=CC(=O)c2ccc([N+](=O)[O-])cc2)cc1 | -4.54% |  |
| COc1ccc(C(=O)NNC(=S)NC(=O)c2ccccc2[N+](=O)[O-])cc1 | 0% |  |
| COCOc1cccc(CN2CCC(C)(Oc3ccc(SC)cc3)C2)c1 (stereo not given) | -12.9% |  |
| CCOc1ccccc1Nc1nnc(SCC(=O)NCC2CCCO2)s1 (stereo not given) | -9.76% |  |
| Cc1ccc(OCCC(=O)OCC(=O)N2c3ccccc3NC(=O)C2(C)C)cc1 | 6.74% |  |
| COC(=O)C[C@@H]1C=C[C@@H](NC(=O)c2cccnc2)[C@@H](CO)O1 | -2.5% |  |
| O=C(CCCN1C(=O)c2cccc3cccc(c23)C1=O)N1CCN(Cc2ccc3c(c2)OCO3)CC1 | 4.42% |  |
| CCCCN1CC(C)(C)[C@H](CC(=O)Nc2ccc(Br)cc2)C1=O | 9.65% |  |
| COC(=O)c1ccc(Cn2c(SCC(=O)N(C)c3ccccc3)nc3ccccc32)cc1 | 4.47% |  |
| Cc1cc(C)c2cc(C#N)c(N3CCNCC3)nc2c1 | 0.402% |  |
| COc1ccc(NC(=O)CCC(=O)Nc2cc(OC)c(NC(=O)c3ccco3)cc2OC)c(OC)c1 | -11.7% |  |
| COc1ccc(C(=O)Nc2cccc(NC(=O)c3ccc(OC)cc3OC)n2)c(OC)c1 | -11.6% |  |
| CCCCC(O)C1=C[N+](=O)CC=C1 (stereo not given) | -8.56% |  |
| Cc1ccccc1-c1ccc(Nc2ccc(C(=O)N3CCOCC3)cc2)nn1 |  | 14.6 µM (active) |
| N#CC1=C(SCc2ccc(C#N)cc2)N=C(N)C(c2nc(-c3ccccc3)cs2)C12CCCCC2 (stereo not given) | -3.05% |  |
| COc1ccccc1C(=O)NC(=S)Nc1ccc(N2CCOCC2)cc1 | -7.19% |  |
| CCOC(=O)N1C(=O)C[C@](Sc2ccc(C)cc2)(C(=O)OC)[C@H]1c1ccccc1 | 0% |  |
| Cc1c(C(=O)Nc2ccccc2)sc2nc3n(c(=O)c12)CCCCC3 | 0% |  |
| CC1CCN(C(=O)CSc2nnc(-c3ccco3)n2N)CC1 | 0% |  |
| Cc1oc(C)c2c(=O)cc(-c3ccc4c(c3)OCO4)cc(OC(=O)c3ccc(Cl)cc3)c12 | 17.3% |  |
| CCOc1ccccc1NC(=O)Cn1nnc(C(=O)NCc2cccs2)c1N |  | 0.58 µM (active) |
| CC1(C(=O)NS(=O)(=O)c2ccc(C#N)cc2)CCN1C(=O)c1ccc(C2CCCCC2)cc1 (stereo not given) | -15.4% |  |
| CCN(CC)c1ccc(/C=C/c2c(C)cnc3ccc(C)cc23)cc1 | -20.4% |  |

| SMILES | activity change, negative = cytotoxicity | Potency |
| --- | --- | --- |
| Cc1cc2cc3c(N)[nH]nc3nc2cc1C |  | 7.31 µM (active) |
| Cn1c(CCN2CCCCCC2)nc2cc(NC(=O)Nc3ccccc3)ccc21 | -13% |  |
| CCCCN(CCCNC(=O)c1cc(Nc2ccccc2OC)nc2ccccc12)c1ccccc1 | 14.8% |  |
| COc1ccc(NC(=O)CN2C(=O)CSc3ccc(S(=O)(=O)N4CCC(C)CC4)cc32)cc1 | -1.13% |  |
| CCn1ncc(C2=NOC(C(=O)Nc3ccccc3C(=O)OC)C2)c1C (stereo not given) |  | 18.4 µM (active) |
| COc1cc(CNCCSc2nnnn2C)ccc1OCc1ccc(Cl)cc1Cl | 0% |  |
| CSCCC(NC(=O)COc1ccccc1)C(=O)Nc1ccc(C)cc1 (stereo not given) | -12.8% |  |
| Cc1ccc(-n2ncc3c(N4CCC(C(N)=O)CC4)ncnc32)cc1 | -12.2% |  |
| O=C(NC1CCN(C(=S)Nc2ccc(Cl)cc2)CC1)C1CCCCC1 | 1.93% |  |
| Cc1onc(-c2ccc(F)cc2F)c1C(=O)Nc1cccc(C(F)(F)F)c1 | -23.5% |  |
| CNc1cncc(-c2cccc(C(=O)N3CCOCC3)c2)n1 | 4.04% |  |
| CCc1nc2onc(C)c2c(=O)n1CC(=O)O | 20.4% |  |
| COC(=O)Nc1nc2ccc(Sc3ccccc3)cc2[nH]1 |  | 1.16 µM (active) |
| CC1(C(=O)NS(=O)(=O)c2ccccc2Cl)CCN1C(=O)c1cccc(F)c1 (stereo not given) | 2.05% |  |
| O=C(Nc1cccc(S(=O)(=O)NC2=NCCC2)c1)c1ccc(F)cc1F | -4.99% |  |
| CCOC(=O)c1c(C)[nH]c(C)c1C(=O)COC(=O)/C=C/c1cccc([N+](=O)[O-])c1 | 7.85% |  |
| CCc1ccc(S(=O)(=O)Nc2cc3c(C(=O)OCc4ccccc4)c(C)oc3c3ccccc23)cc1 | 0% |  |
| O=C(CN1C(=O)NC2(CCc3ccccc32)C1=O)NC1CCCCC1 (stereo not given) | 0.553% |  |
| CC(=O)c1ccc(OCC(=O)N(C)C2CCS(=O)(=O)C2)cc1 (stereo not given) | 7.87% |  |
| CCc1ccc2c(c1)NC(=O)C2(C)Cc1ccc(OC(F)(F)F)cc1 (stereo not given) | -4.96% |  |
| C/C(=N\NC(=O)CNc1cccc2ccccc12)c1ccc(Br)s1 | -2.25% |  |
| O=C1NC[C@@H](CCCCN2CCN(CCc3ccc(O)cc3)C(=O)C2=O)N(CC2CCCCC2)C1=O | -1.26% |  |
| c1ccc(C2c3[nH]c4ccccc4c3CCN2Cc2cccn2-c2cccnc2)nc1 (stereo not given) | -0.759% |  |
| Cc1nn(-c2ccccc2)c(Cl)c1C(=O)Nc1ccccc1 | 0% |  |

| SMILES | activity change, negative = cytotoxicity | Potency |
| --- | --- | --- |
| OC(COc1ccccc1)CN1CCN(c2cccc(Cl)c2)CC1 (stereo not given) | 0.123% |  |
| CC(C)C[C@H]1CN([C@@H](Cc2ccccc2)CN2CCC[C@@H]2CN2C(=O)C(=O)NC[C@@H]2Cc2ccc(O)cc2)C(=O)C(=O)N1CCc1ccccc1 | 13.8% |  |
| COC(=O)[C@]12CCCCC=C1N(Cc1ccco1)C(=O)[C@H](CC(=O)NCCCCc1ccccc1)C2 | 16.2% |  |
| CCc1nn(CCCN2CCN(c3cccc(Cl)c3)CC2)c(=O)n1CCOc1ccccc1 |  | 6.51 µM (active) |
| COc1cccc(C(NC(C)=O)c2nc(-c3ccccc3OC)cs2)c1 (stereo not given) | -18.7% |  |
| COc1ccccc1NC(=O)C1=C(C)Nc2ncnn2C1c1sccc1C (stereo not given) | 0% |  |
| CN(C)C(CNC(=O)c1cccc(S(=O)(=O)N2CCc3ccccc3C2)c1)c1ccccc1 (stereo not given) | 5.99% |  |
| NC(=O)c1ccccc1N(Cc1ccccc1)S(=O)(=O)c1ccccc1 | 0% |  |
| CC1(Oc2ccc(Cl)cc2)CCN(Cc2csc3ccccc23)C1 (stereo not given) | 6.11% |  |
| CCc1cccc(CC)c1N1C(=O)CC(Sc2ccccc2N)C1=O (stereo not given) |  | 6.51 µM (active) |
| COc1cccc(OC)c1C(=O)Nc1sc2c(c1C(N)=O)CCCC2 | -18.8% |  |
| O=C(CCn1ccc2cc(S(=O)(=O)N3CCCC3)ccc21)NCc1cccc(Cl)c1 | 0.918% |  |
| Cc1ccc(C(=O)CSc2nc(-c3ccccc3)nc3c2CCCC3)c(C)c1 | 0% |  |
| Cc1ccc(NS(=O)(=O)c2ccc(C(C)(C)C)cc2)cn1 | -22.7% |  |
| CC1CN(c2nc(Nc3ccccc3)nc(N)c2[N+](=O)[O-])CC(C)O1 (stereo not given) | -8.14% |  |
| CC(C)NC(=O)C1CCC(Cn2c(=O)c3sccc3n(Cc3ccc(F)cc3)c2=O)CC1 (stereo not given) | 14.1% |  |
| CCOc1cc(-c2nnc(SCC(=O)NC3CCCC3)nc2-c2ccc(OC)c(OCC)c2)ccc1OC | 3.85% |  |
| O=C(NCC(c1cccs1)N1CCOCC1)c1cc(-c2ccccn2)nc2ccccc12 (stereo not given) | -21.1% |  |
| CSc1nc(-c2ccccc2)nc(C(Cl)Cl)n1 |  | 11.6 µM (active) |
| Cc1c(C)c(C)c2[nH]c(=S)[nH]c2c1C |  | 3.66 µM (active) |
| CN(C)CCN1CCN(c2cc(-c3cccc(Cl)c3)nc3ccnn23)CC1 | 7.25% |  |
| O=C(COC(=O)c1ccc(S(=O)(=O)N2CCCCCC2)cc1)Nc1ccccc1C(F)(F)F | 22.5% |  |
| CCc1ccc([C@@H]2CC(=O)[C@@H]3CN(S(=O)(=O)c4ccc(C)cc4)[C@H](c4ccc(Cl)cc4)C[C@@H]3N2S(=O)(=O)c2ccc(C)cc2)cc1 | 14.3% |  |

From PubChem BioAssay AID1347076 (National Center for Advancing Translational Sciences (NCATS), 2019)
